Results: PubChem BioAssay (NCATS)
“And” between values parts separate entries of the source, which are not always exact repeats. Equal entries are not always repeated. Results filed as inconclusive are left out. The source made the active and inactive calls. The call rests on the fitted dose curve; in most records, active means well fitted cell-killing curve with a large enough effect; inconclusive means small, poorly fitted or top-dose-only effect; inactive means flat fitted curve, though single readings scatter.

Experiment: Cell Viability - N2a (AID 540); further: nearly all actives have a fitted effect of over 45% in size;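 on activity change, negative = cytotoxicity: plate controls were DMSO alone for no effect and tamoxifen control for full effect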
Conditions: N2a mouse neuroblastoma cell viability; activity change, negative = cytotoxicity: at 92.2 µM (top of the series)
Excerpt: NIH Chemical Genomics Center [NCGC]
NIH Molecular Libraries Screening Centers Network [MLSCN]
National Institutes of Environmental Health Sciences [NIEHS]
National Toxicology Program [NTP]
We have developed a 1536-well cell-based assay for quantitative high throughput screening (qHTS) against a number of cell lines to determine in vitro cytotoxicity of small molecules. This particular assay uses the N2a cell line which is derived from mouse neuroblastoma.
NCGC Assay Protocol Summary:
The CellTiter-Glo luminescent cell viability assay (Promega) is a homogeneous method to measure the number of viable cells in culture. The end point readout of this assay is based on quantitation of intracellular ATP, an indicator of metabolic activity, using the luciferase reaction. Luciferase catalyzes the oxidation of beetle Luciferin to oxyluciferin and light in the presence of ATP. The luminescent signal is proportional to amount of ATP present.
Using the CellTiter-Glo luminescent cell viability assay, the amount of cellular ATP was measured in the N2a cell line with complete culture medium following compound treatment for 40 hours. The assay was performed in opaque white Kalypsys 1536-well plates. In the screen, tamoxifen and doxorubicin were used as positive controls. Library compounds were measured for their ability to cause acute toxicity in the cell line, as reflected by a decrease in intracellular ATP levels, in a concentration-dependent manner. […] AC50 values were determined from concentration-response data modeled with the standard Hill equation.
qHTS protocol for CellTiter Glo N2a cellular assay
[Step] [Parameter] [Value] [Description]
1. Reagent; 5 uL; 1500 N2a cells/well
2. Time; 5 hr; 37 °C incubation
4. Controls; 23 nL; Tamoxifen 0.34 uM to 100 uM & Doxorubicin 0.02 nM to 100 uM
5. Time; 40 hr; 37 °C incubation
6. Reagent; 5 uL; CellTiter Glo reagent
7. Time; 20 min; Room Temperature
8. Detection; Luminescence; Viewlux plate reader
Keywords: cell viability, cytotoxicity, N2a cell line, luminescence, NTPHTS, NTPHTS_NCGC, NIEHS, EPA, DSSTox, MLSMR, MLSCN, NIH Roadmap, qHTS, NCGC
Potency means the concentration at half of the fitted maximal effect.

SMILES | activity change, negative = cytotoxicity | Potency
Cc1ccc([N+](=O)[O-])cc1N | -2.12% (inactive) | 
COCC(=O)O | 3.33% (inactive) | 
O=C(O)c1ccccc1C(c1ccc(O)cc1)c1ccc(O)cc1 | 6.19% (inactive) | 
c1ccc2c(c1)c1cccc3ccc4cccc2c4c31 | 3.28% (inactive) | 
c1ccccc1 | -0.296% (inactive) and -3.09% (inactive) | 
Cc1ccc([N+](=O)[O-])c(C)c1 | -14.6% (inactive) | 
CC1(C)CC(N=C=O)CC(C)(CN=C=O)C1 (stereo not given) | 6.51% (inactive) | 
C=C(C)C1CC=C(C)C(O)C1 (stereo not given) | -0.158% (inactive) | 
O=C1c2ccccc2C(=O)C1c1ccc2ccccc2n1 |  | 31.6 µM (active)
CCC(C)c1ccccc1O (stereo not given) | 0.301% (inactive) and 2.4% (inactive) | 
CCCCOCCO | 6.13% (inactive) and -1.59% (inactive) | 
CN(C)C=O | -9.63% (inactive) and 3.24% (inactive) | 
CCCCCCCCCCCCCCC1CO1 (stereo not given) | 8.54% (inactive) | 
C=CCOC(=O)c1ccccc1C(=O)OCC=C | -8.09% (inactive) | 
CC12CCC(CC1=O)C2(C)C (stereo not given) | -9.82% (inactive) | 
CCCN(CCC)C(=O)SCC | -0.642% (inactive) | 
ClCCCl | 3.03% (inactive) | 
C[C@H](CCC(=O)O)[C@H]1CC[C@H]2[C@@H]3CC[C@@H]4C[C@H](O)CC[C@]4(C)[C@H]3CC[C@]12C | 2.31% (inactive) | 
COC(=O)c1ccc(C)cc1 | -14.4% (inactive) | 
COC(=O)c1ccc(C=O)cc1 | -4.37% (inactive) | 

SMILES | activity change, negative = cytotoxicity | Potency
CCO[Si](CCCN)(OCC)OCC | -19% (inactive) | 
CC(=O)OC/C=C(\C)CCC=C(C)C | -0.528% (inactive) | 
CC(C)=CCCC(C)CCO (stereo not given) | -9.36% (inactive) | 
COc1c2ccoc2cc2oc(=O)ccc12 | 0.867% (inactive) | 
Cc1ccc(N)c([N+](=O)[O-])c1 | 2.46% (inactive) | 
C=Cc1ccccc1Cl | 1.46% (inactive) | 
O=C1CCc2ccccc2O1 | 7.64% (inactive) | 
C=CC(=C)CCC=C(C)C | 5.78% (inactive) | 
COc1cc(/C=C/c2ccccc2)oc(=O)c1 | 1.71% (inactive) | 
CN(C)CCCCCCN(C)C | 1.64% (inactive) | 
Nc1ccc(Cl)cc1Cl | 7.32% (inactive) | 
O=[N+]([O-])c1cccc(Cl)c1Cl | -3.99% (inactive) | 
COC(=O)CCCCC(=O)OC | 4.03% (inactive) | 
CC1=CC(C)(C)Nc2ccccc21 | -24% (inactive) and 1.94% (inactive) | 
Nc1ccc(S(=O)(=O)O)cc1 | -1.94% (inactive) | 
OCCNCCO | 6.19% (inactive) | 
Cc1ccccc1C | -22.6% (inactive) and -8.22% (inactive) | 
Clc1cc(Cl)c(Cl)cc1Cl | 2.22% (inactive) | 
O=C(O)CC(C(=O)O)C(CC(=O)O)C(=O)O (stereo not given) | -8.87% (inactive) | 
CCCCCCCCCCCC(=O)O | -16.1% (inactive) and -7.4% (inactive) | 
